High-throughput results from PubChem.
The list is not random: actives were taken first. Their share in the collection is about 4.5%.
NR3A LBD binder – modulates the human NR3A ligand-binding domain | NR3A LBD differential scanning fluorimetry, Tm shift; 0% = protein alone, 100% = glycine-bound protein | Tm shift relative to glycine control, % at 25 µM | 2.5% of 340,000 active | AID 1259313;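 active = melting temperature shift of at least 10% of the positive control shift, at one fixed dose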
Rpn11 block – blocks the human proteasome subunit Rpn11 | O00487 | human 26S proteasome, Ub4-pepOG fluorescence polarization; 20S core pre-blocked with epoxomicin | inhibition, % at 20 µM | 0.59% of 360,000 active | AID 588493;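 active = inhibition at 20 µM, scaled to each plate's controls, above about 33%, limit read from the data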
EBNA-1 inh – blocks EBNA-1 binding to DNA. AID 1950. 0.34% of 300,000 active. inhibition, % at 14.8 µM. EBNA-1 DNA binding, fluorescence polarization; in the data active = inhibition above about 28%
dFosB act – enhances mouse delta FosB homodimer DNA binding. activation, % at 25 µM. purified delta FosB, TAMRA-CDK5 oligo fluorescence polarization; percent of positive-control signal above neutral wells. 0.99% of 340,000 active;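 active = mean activation above about 17%, with every replicate also reaching it, limit read from the data, passing the limit was not always enough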
Target sequence (P13346 whole entry, looked up): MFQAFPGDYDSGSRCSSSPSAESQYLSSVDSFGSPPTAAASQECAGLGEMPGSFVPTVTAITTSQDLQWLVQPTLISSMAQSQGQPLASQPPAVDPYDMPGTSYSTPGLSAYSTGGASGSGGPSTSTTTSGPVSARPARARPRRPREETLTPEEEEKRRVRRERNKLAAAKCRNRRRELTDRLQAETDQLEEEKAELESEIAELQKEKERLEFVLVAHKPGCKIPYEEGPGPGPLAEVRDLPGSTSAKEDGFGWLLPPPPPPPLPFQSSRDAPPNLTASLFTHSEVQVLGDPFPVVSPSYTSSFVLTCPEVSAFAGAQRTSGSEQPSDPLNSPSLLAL
ZTA DNA inh – counter-screen for EBNA-1 inhibitors: inhibitors of Epstein-Barr virus ZTA | AID 2234 | ZTA-DNA binding, fluorescence polarization | 0.15% of 320,000 active | inhibition, % at 11 µM; in the data active = inhibition above about 33%
Target sequence (P03206 whole entry, looked up): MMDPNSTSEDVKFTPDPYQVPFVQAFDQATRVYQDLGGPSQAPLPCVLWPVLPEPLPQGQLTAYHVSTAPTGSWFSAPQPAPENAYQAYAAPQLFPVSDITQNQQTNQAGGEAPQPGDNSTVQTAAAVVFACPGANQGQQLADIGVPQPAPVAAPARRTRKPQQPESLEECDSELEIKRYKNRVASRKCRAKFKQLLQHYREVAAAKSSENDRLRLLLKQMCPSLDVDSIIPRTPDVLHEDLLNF
TPT1 inh – blocks Candida albicans tRNA 2'-phosphotransferase; recombinant caTPT1, FP RNA substrate dephosphorylation; inhibition, % at 5 µM; 0.81% of 300,000 active;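 active = inhibition above the mean of all tested compounds plus 3 SD, set per screening campaign, cut at about 24% in these data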;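 note: plate controls were DMSO alone for no effect and ferristatin control at 100 nM for full effect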
Starred values were filed as active, the others as inactive; x = no result given; + = active, no number.

SMILES	NR3A LBD binder	Rpn11 block	EBNA-1 inh	dFosB act	ZTA DNA inh	TPT1 inh
Cc1ccc(NC(=O)c2ccc(NS(=O)(=O)/C=C/c3ccccc3)cc2)nc1	17.8*	6.9	-0.9	-5.3	11.9	-1.6
O=C(COC(=O)C1CCN(c2ccc(C(F)(F)F)cn2)CC1)Nc1cccc(F)c1	11.5*	0.0	1.1	-9.4	-22.8	3.2
COc1ccc(-c2csc(Nc3ccc(S(N)(=O)=O)cc3)n2)cc1	22.7*	7.3	-9.7	-2.7	2.2	1.6
O=C(Nc1cccc(S(=O)(=O)NC2=NCCC2)c1)c1ccc(=O)[nH]c1	1.1	4.5	x	-8.3	0.6	x
COc1ccc(S(=O)(=O)n2nc(-c3ccc(Cl)cc3)cc2N)cc1OC	14.2*	-6.0	4.4	-11.0	-1.6	-1.2
C/C(=N\NC(=O)CSCc1ccc([N+](=O)[O-])cc1)c1cccc(Br)c1	-10.2	-16.9	4.2	0.6	3.3	-3.1
CCN(CC)CCn1c2ccccc2c2nc3ccc([N+](=O)[O-])cc3cc21	-1.5	25.5	-2.5	51.1*	-9.6	1.3
COc1cc2c(cc1NC(=S)Nc1cccc(C(F)(F)F)c1)oc1ccccc12	29.2*	-1.8	-9.7	-6.9	4.7	-1.6
CN(CCCNC(=O)c1cn(C)c2ccc(S(=O)(=O)N(C)C)cc2c1=O)c1ccccc1	18.2*	0.7	6.8	-2.2	-7.0	-0.6
Cc1ccc(NC(=O)c2cc(S(=O)(=O)Nc3ccc(C)cc3)cs2)cc1	27.3*	-1.3	-3.3	-0.6	-5.7	0.0
O=C(O)CN1C(=O)/C(=C/C=C/c2ccccc2)SC1=S	20.6*	1.2	0.8	-0.6	-9.9	0.2
COc1ccc(-c2csc3ncnc(N4CCN(c5ccccc5)CC4)c23)cc1	-5.3	-2.2	3.9	-2.1	7.6	-3.0
CC(C)(O)C#Cc1cccc(-c2nc(C(=O)NCCCN3CCOCC3)cc3c2[C@H](CCO)N(S(=O)C(C)(C)C)C3)c1 (stereo partly specified)	x	-8.3	x	x	x	x
O=S(=O)(NCCCCNS(=O)(=O)c1c(F)cccc1F)c1ccc2c(c1)OCCO2	14.8*	-1.4	x	-2.4	-11.4	x
COc1c(CC=C(C)C)cc(C2CC(=O)c3c(O)cc(O)cc3O2)c(CC=C(C)C)c1O (stereo unspecified)	21.5*	x	1.8	x	8.1	-2.1
CCCc1nnc(NC(=O)CCN2C(=O)c3ccccc3C2=O)s1	1.0	-0.6	9.7	19.5*	8.0	3.4
O=C(c1ccccc1)N1CCN=C1SCc1ccc([N+](=O)[O-])cc1	24.2*	2.1	9.4	-4.8	5.2	1.2
S=C(NCc1ccccc1)NCc1cccc(Cl)c1	-5.1	3.0	x	-7.6	x	x
Cc1cc(-c2onc(C)c2C(=O)Nc2ccc(C(F)(F)F)cc2)no1	0.5	-0.4	12.0	-5.2	28.6	-5.1
c1ccc(-c2nnc3ccc(N4CCCC4)nn23)cc1	-1.3	5.5	8.6	-33.0	11.8	-0.3
CN(C)c1ccc(NC(=O)Oc2ccccc2)cc1	-1.0	-3.7	52.3*	0.2	+	-1.3
CCOC(=O)c1cc(-c2ccccc2)sc1NC(=O)COC(=O)c1ccc(Cl)c(S(N)(=O)=O)c1	11.4*	2.8	0.5	-2.9	-7.7	-4.0
COc1ccc(OCC(=O)c2c[nH]c3ccccc23)cc1	14.4*	3.4	9.3	-0.1	1.5	1.2
Cc1cc(NC(=O)C2CCCCC2C(=O)O)ccc1NC(=O)c1ccccc1 (stereo unspecified)	1.7	7.2	4.8	-5.9	-0.1	-2.8
COc1ccc(OC)c(/C=C/C(=O)N2C(=O)c3cccc(N)c3C2=O)c1	11.0*	-11.0	-1.5	5.9	2.0	-5.8
SMILES	NR3A LBD binder	Rpn11 block	EBNA-1 inh	dFosB act	ZTA DNA inh	TPT1 inh
CC(C)(C)CC(C)(C)NC(=S)Nc1ccc(S(=O)(=O)N2CCOCC2)cc1	22.1*	-3.3	1.1	1.8	6.7	2.6
O=C(Nc1ccccc1Cl)c1ccccc1Oc1ccc(C(F)(F)F)cc1[N+](=O)[O-]	11.8*	-1.2	-19.1	-8.5	7.5	-4.1
O=S(=O)(c1ccc(NC(=S)NCCC(c2ccccc2)c2ccccc2)cc1)N1CCOCC1	16.5*	1.4	1.6	-0.2	-4.9	-1.4
Cc1cccc(C)c1NC(=O)CNC(=O)Cn1nc(C)c(C)c(C#N)c1=O	3.0	-2.3	-7.6	-3.7	4.0	1.3
CSc1cccc(NS(=O)(=O)c2ccccc2)c1	19.9*	-2.4	-15.6	1.0	1.1	-4.6
Cn1c(C(=O)NN)cc2cc(Oc3ccccc3)ccc21	-2.9	0.8	-5.0	-7.3	4.8	-0.1
O=C(/C=C/c1ccc(Cl)c([N+](=O)[O-])c1)Nc1cccc(NC(=O)c2ccco2)c1	10.8*	4.8	-6.3	-3.3	-0.6	2.1
Cc1ccc2nc(-c3ccc(NS(=O)(=O)c4ccc(F)cc4)cc3)sc2c1	30.9*	12.8	1.7	-19.8	-10.2	-3.6
COc1ccccc1C(=O)NNC(=O)CN(C)S(=O)(=O)c1ccc(Cl)cc1	x	-0.8	x	x	x	x
C[C@H](CO)N1C[C@H](C)[C@@H](CN(C)S(=O)(=O)c2ccccc2)Oc2ccc(NC(=O)Nc3ccc(C(F)(F)F)cc3)cc2C1=O	23.0*	1.5	x	-17.9	x	x
CCN(c1ccccc1)S(=O)(=O)c1cccc(C(=O)NCC2(N(C)C)CCCCC2)c1	24.8*	3.0	x	-12.1	1.4	x
O=C(CCN1CCCCC1=O)NC1CCCN(Cc2ccc(Cl)cc2)C1 (stereo unspecified)	2.1	1.6	5.4	1.8	1.7	2.6
Cc1nnc(N/N=C/c2cc(C)n(-c3ccc(F)cc3)c2C)n1N	11.9*	8.3	5.9	-8.2	2.6	-0.1
OC[C@@H]1[C@@H](c2ccccc2)C(c2cccc(Cl)c2)=NN1c1ccccc1	25.6*	9.7	x	-4.8	x	x
O=C(Nc1cccc(O)c1)c1cccc(C(=O)Nc2cccc(O)c2)c1	33.6*	-1.0	-12.5	-5.9	-2.6	-1.7
Cc1c(C(=O)N/N=C/C(C)C)[nH]c2ccc([N+](=O)[O-])cc12	-0.1	0.6	-1.7	1.5	6.6	-0.1
CCOC(=O)c1[nH]c(C)c(CN(CCc2ccc(OC)c(OC)c2)C(=O)CCCC(=O)O)c1C	14.6*	-4.1	-0.1	3.2	-15.6	5.1
Cc1ccc(O)c(-c2cc(C(=O)Nc3ccc(S(=O)(=O)Nc4nccc(C)n4)cc3)[nH]n2)c1	29.5*	-5.6	-12.0	10.5	-6.5	-2.6
COc1cc(C)c(NC(=O)Cc2ccsc2)cc1OC	-0.7	5.2	-5.0	-2.0	-15.6	-5.0
Clc1ccc2[nH]c3c(c2c1)CCc1cn[nH]c1-3	17.9*	1.0	6.5	2.5	-3.7	0.1
Cc1cc(C(=O)N/N=C/c2ccc(-c3cccc(Cl)c3)o2)n[nH]1	16.2*	18.4	10.1	-12.9	0.2	-1.2
CCOC(=O)C1=C(c2ccccc2)NC(=O)NC1c1ccc(OC)cc1OC (stereo unspecified)	-0.2	2.9	1.4	-12.8	-9.0	-1.3
